# Data published in PubChem BioAssay (NCATS).
# Inconclusive results are not listed. Where a call stands in place of a potency, no number is given. A number with no mark means an inactive call. Activity calls are given as the source filed them. Calls follow the shape of the dose curve; as a rule, active = well fitted inhibition curve with a large enough effect; inconclusive = small, poorly fitted or top-dose-only effect; inactive = flat fitted curve, though single readings scatter.
# Test: P-glycoprotein substrates identified in KB-8-5-11 adenocarcinoma cell line, qHTS therapeutic library screen (AID 1346987); also: nearly all actives have a fitted effect of over 65% in size
# Details: KB-8-5-11 (P-gp overexpressing) viability, CellTiter-Glo, 72 h; series mostly up to 44.5 µM
# How it was run: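 Steps: plate 500 KB-8-5-11 cells/well in DMEM + 10% FCS (colchicine removed); pin compounds in dose-response; incubate 72 h, 37 degree C, 5% CO2; add CellTiter-Glo, 5 min; read luminescence.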
# Potency is read from the fitted curve at half-maximal effect.
SMILES,"activity change, negative = cytotoxicity",Potency
CC(C)NC(=O)N1CC[C@H](N=C2Nc3cc(F)ccc3N(CC(F)F)c3ccc(Cl)cc32)C1,-19.3% [at 9.29 µM],
CN(C)CC#CCCC(=O)C(O)(c1ccccc1)C1CCC1 (centres undefined),,inactive
COc1ccc(CNCc2cccc3ccccc23)cc1,,inactive
O=S(=O)(N[C@H]1CCCC[C@@H]1N1CCOCC1)c1ccc(Cl)cc1,,inactive
Cn1nnnc1SCC1=C(C(=O)O)N2C(=O)[C@@H](NC(=O)[C@H](OC=O)c3ccccc3)[C@H]2SC1,,inactive
CCCCCCCCCCCCCCCC(=O)OC/C=C(C)/C=C/C=C(C)/C=C/C1=C(C)CCCC1(C)C,,inactive
O=C(c1cc(Cc2n[nH]c(=O)c3ccccc23)ccc1F)N1CCCNCC1,,inactive
COc1ccc(CNc2nc(N(CCO)CCO)nc3c2ncn3C(C)C)cc1,,5.8 µM (active)
O=C(Nc1ccc(CN2CCOCC2)cc1)c1ccc(-c2cccc(Cl)c2)o1,,16.4 µM (active)
CC/C=C\CC1C(=O)C=CC1(CCCCC1CCC(=O)O1)OC(C)=O (centres undefined),,inactive
c1cnc2cc3c(cc2n1)[C@@H]1CNC[C@H]3C1,,inactive
C=C1CCCC2(C)CCC(C(C)(C)OC3OC(C)C(O)C(O)C3OC(=O)/C(C)=C\C)CC12 (centres undefined),,inactive
C/C=C/C=C/C(=O)O[C@@H]1C=C2COC(=O)[C@]2(O)[C@@]2(C)CCCC(C)(C)[C@H]12,,inactive
O=C(Nc1ccc(/C=C/c2ccc(NC(=O)c3cc(S(=O)(=O)O)c4cccnc4c3O)cc2S(=O)(=O)O)c(S(=O)(=O)O)c1)c1cc(S(=O)(=O)O)c2cccnc2c1O,,inactive
COc1ccc(CCN(C)CCCOc2nsc(-c3ccccc3)n2)cc1OC,,inactive
CCCCOc1ccc(S(=O)(=O)n2c(C)nc3ccccc32)cc1,,inactive
COc1ccccc1-c1ccc(-c2cn(C(=O)N3CCCCC3Cc3ccccc3)nn2)cc1 (centres undefined),,inactive

SMILES,"activity change, negative = cytotoxicity",Potency
O=C(c1ccccn1)N(Cc1cccs1)C1(C(=O)NC2CCCCC2)CCCCC1,,inactive
CCN(CC)C(=O)C(c1ccccc1)N1CCN(c2ccc(NC(=O)c3ccccc3-c3cccnc3)cc2F)CC1 (centres undefined),,inactive
CC1=CC2/C=C(\C)CCC(O)C(=O)C(O)CC(=O)C23C(=O)NC(CC(C)C)C3C1C (centres undefined),,inactive
CCc1c(Cl)c(O)c(Cl)c(O)c1C(=O)O[C@H]1[C@H](O)[C@H](OC)[C@H](OC/C2=C\C=C\C[C@H](O)/C(C)=C\[C@H](CC)[C@@H](O[C@@H]3OC(C)(C)[C@@H](OC(=O)C(C)C)[C@H](O)[C@@H]3O)/C(C)=C/C(C)=C/C[C@@H]([C@@H](C)O)OC2=O)O[C@@H]1C,,inactive
CNS(=O)(=O)c1ccccc1Nc1nc(Nc2ccc(N3CCN(C)CC3)cc2OC)ncc1Br,,2.06 µM (active)
CC(=O)c1ccc2c(c1)[C@H](NC(=O)c1ccc(F)c(Cl)c1)[C@H](O)C(C)(C)O2,,inactive
CC(C)n1nc(C#Cc2ccccc2)c2c(N)ncnc21,,16.4 µM (active)
Nc1nc(OCc2cc(Br)cs2)c2[nH]cnc2n1,,inactive
COC(C)=O,,inactive
COC(=O)C(Cc1ccc(OCCn2c(=O)sc3cc(C(=O)c4ccccc4)ccc32)cc1)C(=O)OC,,inactive
C=CC(=O)Nc1ccc2ncnc(Nc3cccc(Br)c3)c2c1,,8.2 µM (active)
CCC(C(C)O)n1ncn(-c2ccc(N3CCN(c4ccc(OCC5COC(Cn6cncn6)(c6ccc(F)cc6F)C5)cc4)CC3)cc2)c1=O (centres undefined),,18.4 µM (active)
O=C(OCCO)c1ccccc1O,,inactive
O=C(Nc1ccc(N(Cc2ccsc2)C(=O)Cn2nnc3ccccc32)cc1)C1CC1,,inactive
C=CC(=O)N1CCC[C@@H](n2nc(-c3cccc(C(=O)Nc4ccc(C(C)C)c(C)c4)c3)c3c(N)ncnc32)C1,,inactive
CC(CCC1(O)OC2CC3C4CC=C5C[C@@H](O[C@@H]6O[C@H](CO)[C@@H](O[C@@H]7O[C@@H](C)[C@H](O)[C@@H](O)[C@H]7O)[C@H](O)[C@H]6O[C@@H]6O[C@@H](C)[C@H](O)[C@@H](O)[C@H]6O)CC[C@]5(C)C4CC[C@]3(C)[C@@]2(O)[C@@H]1C)CO[C@@H]1O[C@H](CO)[C@@H](O)[C@H](O)[C@H]1O (some centres undefined),-2.5% [at 9.29 µM],
CC(=O)O[C@@H]1[C@@H](OC(C)=O)[C@H](C)O[C@@H](O[C@H]2[C@@H]3C=CO[C@@H](O[C@@H]4O[C@H](CO)[C@@H](O)[C@H](O)[C@H]4O)[C@@H]3[C@@]3(CO)O[C@@H]23)[C@@H]1OC(=O)/C=C/c1ccccc1,,inactive
